Screening data (PubChem)
D2 PAM-1: Beta-Arrestin HTS for Positive Allosteric Modulators of the Human D2 Dopamine Receptor: Potentiators; D(2) dopamine receptor (Homo sapiens), P14416; DiscoveRx D2 beta-arrestin cells, luminescence, 90 min; 100% = 57 uM dopamine signal; potentiation, % (no concentration beside the values); actives 0.23% (n = 360,000); in the data active means potentiation above about 50%; inconclusive means mostly about 30% to 49%
Target sequence (P14416 whole entry, looked up): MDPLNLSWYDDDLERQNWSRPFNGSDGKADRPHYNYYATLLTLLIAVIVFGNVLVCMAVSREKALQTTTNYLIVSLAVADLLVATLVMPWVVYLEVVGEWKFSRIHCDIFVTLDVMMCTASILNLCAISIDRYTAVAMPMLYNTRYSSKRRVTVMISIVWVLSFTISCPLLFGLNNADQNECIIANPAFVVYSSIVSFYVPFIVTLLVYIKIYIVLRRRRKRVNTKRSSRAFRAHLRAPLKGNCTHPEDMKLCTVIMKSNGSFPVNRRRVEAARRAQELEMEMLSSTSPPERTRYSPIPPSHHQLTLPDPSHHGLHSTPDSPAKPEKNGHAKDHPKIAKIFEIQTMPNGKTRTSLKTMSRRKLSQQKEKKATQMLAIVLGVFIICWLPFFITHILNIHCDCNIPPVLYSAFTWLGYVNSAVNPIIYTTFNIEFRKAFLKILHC
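D2 cells co-treated with compound plus 50 nM dopamine (EC20) for 90 min at 37 deg C to detect potentiation. Beta-arrestin recruitment was read as enzyme-fragment luminescence after 1 h at ambient temperature. Full response was set by 57 uM dopamine.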
D2 ag-1: HTS Assay for Allosteric Agonists of the Human D2 Dopamine Receptor: Primary Screen for Agonists; D(2) dopamine receptor (Homo sapiens), P14416; HEK293 T-REx D2 cells, calcium flux agonist mode; activation, % at 2 µM; actives 0.53% (n = 340,000); AID 485358, 2010;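 active means activation over 3 SD above normal in the single-dose calcium agonist read, cut at about 30% in these data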
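In this primary screen, compounds producing a positive calcium signal within 180 s of addition to tetracycline-induced, force-coupled HEK293 Trex D2 cells are flagged; cells are dye-loaded with a no-wash calcium kit beforehand.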
D2 antag: HTS Assay for Allosteric Antagonists of the Human D2 Dopamine Receptor: Primary Screen for Antagonists; HEK293 TREx D2 cells, calcium flux, dopamine EC80; actives 2% (n = 340,000); D(2) dopamine receptor (Homo sapiens), P14416; inhibition, % at 10 µM; in the data active means inhibition above about 30%; inactive means below that, where a call was filed
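Measurement of antagonist activity uses fluorescent calcium dye in inducible HEK293 T-REx D2 cells: 10 s baseline, compound addition with 180 s read, EC80 dopamine addition with a further 180 s read.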
D2 ag-2: Beta-Arrestin HTS for Positive Allosteric Modulators of the Human D2 Dopamine Receptor: Agonists; D(2) dopamine receptor (Homo sapiens), P14416; DiscoveRx PathHunter D2 beta-arrestin, luminescence, 90 min; 100% = 57 uM dopamine signal; activation, % (no concentration beside the values); actives 0.084% (n = 360,000); AID 624465, 2012; in the data active means activation above about 40%; inconclusive means between about 15% and that limit
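DiscoveRx PathHunter D2 beta-arrestin cells (2,100/well) attached overnight, then compound-stimulated 90 min at 37 C in HBSS/10 mM HEPES/0.1% Tween-20 buffer; beta-galactosidase complementation read by luminescence after 1 h at ambient temperature. Dopamine 57 uM final (EC100) as control.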
D2 PAM-2: HTS Assay for Positive Allosteric Modulators of the Human D2 Dopamine Receptor: Primary Screen for Potentiators. D(2) dopamine receptor (Homo sapiens), P14416. HEK293 T-REx D2, calcium flux, EC20 dopamine potentiation. potentiation, % at 10 µM. actives 0.34% (n = 340,000);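 active means potentiation over 3 SD above the plate norm, cut at about 30% in these data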
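Tetracycline-induced HEK293 T-REx cells force-coupled to calcium signalling expressed D2; compounds were pin-added after a 10 s baseline, read kinetically 180 s, then an EC20 dopamine challenge followed with a further 180 s calcium read.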
D3 arrestin ag: qHTS of D3 Dopamine Receptor Agonist: D3 Dopamine Receptor B-arrestin Agonist Confirmatory Assay | shares compounds with D2 ag-1 | DiscoveRx D3 beta-arrestin cells, luminescence, 90 min | Potency, µM (series often up to 76.9 µM), usual class: activators | actives 4% (n = 2,300) | AID 720506, 2013; further: nearly all actives have a fitted effect of over 70% in size
D2 ag-3: qHTS of D3 Dopamine Receptor Agonist: D2 Dopamine Receptor B-arrestin Agonist Counterscreen; shares compounds with D2 ag-1; DiscoveRx PathHunter D2 beta-arrestin, luminescence, 90 min; response scale: percent relative to full dopamine signal; Potency, µM (highest dose often 76.9 µM), most hits filed as activators; actives 5.9% (n = 2,300); further: nearly all actives have a fitted effect of over 70% in size
Large screens that a line does not name were inactive (follow-up assays come after a bar, where shown); ! = repeats disagree. Rows were chosen to be rich in hits. Some 2.4% of all compounds tested hit in one or more screens of this group. Unless noted, the call rests on the fitted dose curve; in most records, active means well fitted activation curve with a large enough effect; inconclusive means small, poorly fitted or top-dose-only effect; inactive means flat fitted curve, though single readings scatter.

Cc1c(C(=O)OC2CCC(C)CC2)[nH]c2c1C(=O)CC(c1ccc(F)cc1)C2 (configuration not stated)	none (no result: D2 PAM-1, D2 antag, D2 ag-2)
Cn1c(C(=O)NCCN2CCN(c3ccccc3F)CC2)cc2c(=O)n(C)c3ccccc3c21	D2 ag-1 54, D2 antag 95 | D3 arrestin ag inactive | D2 ag-3 inactive
Cn1nc(C(=O)NC(C)(C)C)c2ccccc21	none
COc1ccc(NC(=O)COC(=O)c2c(C)noc2C)cc1Cl	none (no result: D2 ag-1, D2 antag, D2 PAM-2)
C/C(=N\NC(=O)CN1CCCCC1)c1ccccc1O	D2 ag-1 65, D2 antag 85 | D3 arrestin ag inactive | D2 ag-3 inactive
CCOC(=O)C1C(C(=O)OCC)C1(c1ccccc1)c1ccccc1 (configuration not stated)	none
O=C(c1ccc(N2CCCC2=O)cc1)N1CCN(c2ccccc2F)CC1	D2 ag-1 55 | D3 arrestin ag inconclusive | D2 ag-3 inactive
O=C(CCN1CCN(c2ccccc2)CC1)NNC(=O)Cc1ccc(Br)cc1	D2 ag-1 77, D2 antag 70 | D3 arrestin ag inactive | D2 ag-3 inactive
O=C(c1ccc(C(F)(F)F)cc1)C1CCCN(C(=O)Cn2cncn2)C1 (configuration not stated)	none | D3 arrestin ag inactive | D2 ag-3 inactive
O=C(CCN1CCN(c2ccccc2)CC1)NNC(=O)c1cccc2ccccc12	D2 ag-1 74, D2 antag 85, D2 ag-2 inconclusive | D3 arrestin ag inconclusive | D2 ag-3 inactive
Cc1ccc(NC(=O)COC(=O)Cc2c[nH]c3ccccc23)cc1	none (no result: D2 ag-1, D2 antag, D2 PAM-2)
COC(=O)c1ccc(S(=O)(=O)NCCSc2nnc3c4ccccc4n(C)c3n2)cc1	none | D3 arrestin ag inactive | D2 ag-3 inactive
COc1ccc(C(=O)N=C2SC3CS(=O)(=O)CC3N2Cc2ccccc2)cc1OC (configuration not stated)	none | D3 arrestin ag inconclusive | D2 ag-3 inactive
O=C(CCN1CCN(c2ccccc2)CC1)NNC(=S)Nc1ccccc1Cl	D2 ag-1 54, D2 antag 66 | D3 arrestin ag inactive | D2 ag-3 inactive
Cc1ccc(C)c(S(=O)(=O)c2cn(Cc3ccccc3)c3cc(F)c(F)cc3c2=O)c1	none (no result: D2 PAM-1, D2 antag, D2 ag-2)
CCCOc1ccc(C(=O)NNC(=S)NC(=O)c2ccco2)cc1	D2 ag-1 34 | D3 arrestin ag inactive | D2 ag-3 inactive
Nc1nc(CN2CCN(Cc3ccccc3)CC2)nc(Nc2ccccc2)n1	none
CCOC(=O)CC(NC(=O)c1cc2cc(Cl)ccc2oc1=O)c1ccc(C)cc1 (configuration not stated)	none (no result: D2 PAM-1, D2 antag, D2 ag-2)
COc1cccc(NS(=O)(=O)c2ccc(S(=O)(=O)N3CCCC3)cc2)c1	none
O=C(C1CCN(Cc2cccs2)CC1)N1CCN(Cc2ccc3c(c2)OCO3)CC1	none (no result: D2 PAM-2)
Cc1ccc(OCCOCCn2c(-c3ccc(Cl)cc3)nc3ccccc3c2=O)cc1	none (no result: D2 PAM-1, D2 antag, D2 ag-2)
O=C(Nc1ccccc1C(F)(F)F)c1cc2ccccc2o1	D2 antag 47 | D3 arrestin ag inactive | D2 ag-3 inactive
Cn1c(N)c(C(=O)Nc2ccccc2)c(=O)[nH]c1=O	none (no result: D2 ag-1, D2 antag, D2 PAM-2)
Cc1ccc(CNC(=O)CN2Cc3ccccc3C2=O)cc1	none (no result: D2 PAM-1, D2 antag, D2 ag-2)
COc1ccc(C(=O)N2CCC(N3CCN(c4ccccc4)CC3)CC2)cc1OC	D2 ag-1 41 | D3 arrestin ag inactive | D2 ag-3 inactive
O=C(CC1NCCc2ccccc21)Nc1ccccc1Cl (configuration not stated)	none | D3 arrestin ag inactive | D2 ag-3 inactive
CN(C)c1ncc(CN2CCC(CO)(CCCc3ccccc3)CC2)s1	D2 ag-1 68.3, D2 antag 62.2 | D3 arrestin ag inactive | D2 ag-3 inconclusive
CCOC(=O)N1CCN(Cc2ccc(O)c3ncccc23)CC1	none
COc1ccc(NC(=O)C2CCCN(c3nnc(C)c4c(C)n(-c5ccccc5)nc34)C2)cc1Cl (configuration not stated)	none (no result: D2 PAM-1, D2 antag, D2 ag-2)
CC(OC(=O)c1cc[n+]([O-])cc1)C(=O)Nc1ccc(C(N)=O)cc1 (configuration not stated)	none | D3 arrestin ag inactive | D2 ag-3 inactive
COc1ccc(-c2nc3c(C)cc(Br)cn3c2Cc2ccsc2)cc1OC	none (no result: D2 ag-1, D2 antag, D2 PAM-2)
COc1ccccc1N1CCN(CC(O)COc2ccc3c(C)cc(=O)oc3c2)CC1 (configuration not stated)	D2 antag 72, D2 ag-2 inconclusive | D3 arrestin ag inactive | D2 ag-3 inactive
COc1ccc(NC(=O)CN2CCN(c3ccccn3)CC2)cc1Cl	D2 ag-1 65.6 | D3 arrestin ag inconclusive | D2 ag-3 inactive
COC(=O)CNC(=O)COC(=O)c1ccc(Cl)nc1	none
COC(=O)/C(=C/c1cccc([N+](=O)[O-])c1)NC(=O)c1ccc(OC)cc1	none
CCOc1ccccc1C(=O)NCC(=O)NNC(=O)CN(C)S(=O)(=O)c1ccc(Cl)cc1	D2 ag-2 inconclusive (no result: D2 ag-1, D2 antag, D2 PAM-2) | D3 arrestin ag inconclusive | D2 ag-3 inconclusive
COC(=O)c1cccc(NC(=O)CN2CCc3ccccc3C2)c1	none | D3 arrestin ag inconclusive | D2 ag-3 inactive
COCCCN1CC23C=CC(O2)C(C(=O)O)C3C1=O (configuration not stated)	none
CCCCN=C(C)C1=C(O)CSC1=O	none
CN(c1ccc(OCC(=O)N2CCOCC2)cc1)S(=O)(=O)c1ccc(F)cc1	none
CCOC(=O)c1ccc(NC(=O)CCc2c(C)nc3c(c(C)nn3C(C)(C)C)c2C)cc1	none (no result: D2 PAM-1, D2 ag-1, D2 antag, D2 ag-2)
Oc1ccc(C(=S)N2CCCC2)cc1	none
Cc1ccc2c(c1)C(O)(CC(=O)/C=C/C=C/c1ccccc1)C(=O)N2 (configuration not stated)	D2 ag-1 48.1, D2 antag 45.3 | D3 arrestin ag inactive | D2 ag-3 inactive
